The values below come from PubChem BioAssay.

Assay [1] deals with Tumor necrosis factor receptor superfamily member 10B (Homo sapiens) (UniProt O14763). The experiment in a line: viability loss of caspase-8 NB7 cells with TRAIL – with/without TRAIL, luminescence panel, confirmation (AID 651596). The note with it: NB7 neuroblastoma + caspase-8, TRAIL sensitization, NB7 Caspase-8, with TRAIL, mean of runs, at 10 µM, stronger effect = higher value.
Experiment in assay [2]: as above
The note with it: NB7 neuroblastoma + caspase-8, without TRAIL, NB7 Caspase-8, without TRAIL, mean of runs, at 10 µM.

The target in assay [3] is Tumor necrosis factor receptor superfamily member 10B (Homo sapiens) (UniProt O14763). The experiment in a line: compound enhancement of TRAIL-induced cell killing – NB7 cells plus caspase-8, luminescence, panel, dose response (AID 652002). Particulars: NB7 neuroblastoma +caspase-8, TRAIL sensitization, luminescence viability, NB7+Caspase-8, with TRAIL, run 1; at 12.5 µM (top of the series).

Assay [4] has the same target. Described as above. Particulars: NB7 neuroblastoma +caspase-8, TRAIL sensitization, luminescence viability, NB7+Caspase-8, with TRAIL, run 2; at 12.5 µM (top of the series).
Experiment in assay [5]: as above
The note with it: NB7 neuroblastoma +caspase-8, no TRAIL, compound-alone cytotoxicity counter-screen, luminescence viability, NB7+Caspase-8, run 1; at 12.5 µM (top of the series) unless noted. In general terms: The purpose of a counterscreen is to sort out artefacts and off-target activity.

Experiment in assay [6]: as above
Particulars: NB7 neuroblastoma +caspase-8, no TRAIL, compound-alone cytotoxicity counter-screen, luminescence viability, NB7+Caspase-8, run 2; at 12.5 µM (top of the series) unless noted.

Sequence of Tumor necrosis factor receptor superfamily member 10B (Homo sapiens) (O14763 whole entry, looked up): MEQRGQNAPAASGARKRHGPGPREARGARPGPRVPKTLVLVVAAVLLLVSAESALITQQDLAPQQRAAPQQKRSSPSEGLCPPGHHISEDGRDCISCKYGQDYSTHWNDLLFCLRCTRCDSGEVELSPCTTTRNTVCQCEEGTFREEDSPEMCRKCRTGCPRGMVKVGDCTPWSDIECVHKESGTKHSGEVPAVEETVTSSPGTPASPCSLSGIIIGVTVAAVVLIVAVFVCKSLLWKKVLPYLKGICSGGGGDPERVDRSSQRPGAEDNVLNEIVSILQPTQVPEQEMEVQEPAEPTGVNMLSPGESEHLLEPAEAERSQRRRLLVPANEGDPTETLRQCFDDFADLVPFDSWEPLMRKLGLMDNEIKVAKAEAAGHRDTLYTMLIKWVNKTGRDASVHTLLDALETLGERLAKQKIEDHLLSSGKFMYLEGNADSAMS

As to `Cc1ccc(NC(=O)c2cc3ccccc3o2)nc1`, the activity in assay [1] was 58.9%; in assay [2], 49.5%. Moreover, the activity, % sensitization in assay [3] is 32.6%; in assay [4], 41.2%; in assay [5], 43%; in assay [6] it was 41.7%.
Regarding `Clc1nc(Cl)c2ncn(-c3ccccc3)c2n1`, the activity in assay [1] was found to be 81%; in assay [2] it was 52.3%. For the same molecule, the activity, % sensitization in assay [3] is -4.89%; in assay [4], -7.36%; in assay [5] it was 2.2%; in assay [6], -11.5%.
Consider `CCN(CC)S(=O)(=O)c1ccc(C(=O)OCC(=O)Nc2ccc(-c3nc4ccc(C)cc4s3)cc2)cc1`, for which the activity in assay [1] worked out at 68.5%; in assay [2], 55%. Moreover, the activity, % sensitization in assay [3] was 20.1%; in assay [4], -0.711%; in assay [5], 13.4%; in assay [6] it was -8.61%.
With `O=C(Nc1ccc2ccccc2c1)c1ccc(Cl)cc1`, the activity in assay [1] amounted to 63.1%; in assay [2], 51.3%. The activity, % sensitization in assay [3] was 33.9%; in assay [4] it was 31.4%; in assay [5], 13%; in assay [6] it was -8.49%.
Consider `CN1C[C@@H]2[C@@H]3C(=O)N(Cc4ccccc4)C(=O)[C@@H]3[C@](Cc3ccccc3)(C1=O)N2C(=O)c1ccc(C(C)(C)C)cc1`, for which the figures for the activity in assay [1] and in assay [2] were 74.5% and 47.9%, respectively. Also, the activity, % sensitization in assay [3] was -1.09%; in assay [4] it was 15.8%; in assay [5], 7.44%; in assay [6], -17%.
For the molecule `CCOC(=O)c1sc(NC(=O)Nc2ccc(F)cc2)nc1C`, the activity in assay [1] stood at 56.6%; in assay [2], 44.6%. In addition, the activity, % sensitization in assay [3] is 29%; in assay [4] it was 12.6%; in assay [5] it was -5.48%; in assay [6], -3.68%.
For the molecule `COc1ccc(-c2nc(-c3ccc(NC(=O)c4ccncc4)cc3)no2)cc1OC`, the results for the activity in assay [1] and in assay [2] were 70.5% and 47.2%, respectively. Further, the activity, % sensitization in assay [3] was -12.9%; in assay [4] it was -17.5%; in assay [5] it was 2.44%; in assay [6] it was -14.5%.
In the case of `CCCCCCCn1c2c(c(=N)c3ccccc31)CCC2`, the activity in assay [1] came out at 64.8%; in assay [2] it was 51.8%. Moreover, the activity, % sensitization was determined as 30.9% in assay [3], 38.9% in assay [4], 0.756% in assay [5] and 28% in assay [6].
For `Cn1c(=O)c2c(SCC(=O)Nc3ccccc3F)nc(C3CC3)nc2n(C)c1=O`, the figures for the activity in assay [1] and in assay [2] were 50.8% and 44.9%, respectively. Also, the activity, % sensitization is -6.81% in assay [3], -10.3% in assay [4], -1.87% in assay [5] and -25.4% in assay [6].
Consider `C/C(=N\NC(=O)c1csc(C)c1C)c1ccco1`, for which the results for the activity in assay [1] and in assay [2] were 46.9% and 40.4%, respectively. Besides, the activity, % sensitization in assay [3] is 34.8%; in assay [4] it was 13.8%; in assay [5] it was 22.5%; in assay [6], -4.13%.
`COc1ccc(-c2nnc(SCC(=O)c3[nH]c(C)c(C(C)=O)c3C)o2)cc1`: the activity in assay [1] was determined as 54.1%; in assay [2] it was 53.9%. The activity, % sensitization in assay [3] was -37%; in assay [4], -7.9%; in assay [5] it was -20.2%; in assay [6], -16.4%.
Regarding `NNC(=O)C1CCCn2c1nc1sc3c(c1c2=O)CCCC3` (centres undefined), the activity in assay [1] stood at 51%; in assay [2], 52.8%. Moreover, the activity, % sensitization in assay [3] was 5.3%; in assay [4] it was -9.76%; in assay [5], -17.6%; in assay [6] it was 12.5%.
In the case of `COc1ccccc1C=NNC(=O)NN=Cc1ccccc1OC`, the activity in assay [1] turned out to be 61%; in assay [2], 46.5%. Also, the activity, % sensitization in assay [3] is 42.5%; in assay [4], 48.3%; in assay [5], 54.1%; in assay [6], 35.8%.
In the case of `COCCCn1c(C(=O)Nc2ccc3c(c2)OCO3)cc2c(=O)n3cccc(C)c3nc21`, the activity amounted to 70.2% in assay [1] and 28.2% in assay [2]. Further, the activity, % sensitization is -7.02% in assay [3], -8.71% in assay [4], -1.61% in assay [5] and -25.9% in assay [6].
For the molecule `O=c1[nH]c(N/N=C\c2ccc3c(c2)OCO3)nc2ccccc12`, the results for the activity in assay [1] and in assay [2] were 53.6% and 50.5%, respectively. In addition, the activity, % sensitization is 33.9% in assay [3], 44.5% in assay [4], 38.2% in assay [5] and 35.1% in assay [6].
As for `O=C(Nc1ccc2c(c1)OCCO2)NC1CCCCC1`, the activity worked out at 49.5% in assay [1] and 35.8% in assay [2]. Further, the activity, % sensitization turned out to be 31.2% in assay [3], 41.7% in assay [4], 32.9% in assay [5] and 21% in assay [6].
Take `CCN(CC)c1ccc(NC(=O)Nc2ccccc2)cc1`: the activity in assay [1] was determined as 52%; in assay [2], 47%. Moreover, the activity, % sensitization in assay [3] was 37.6%; in assay [4] it was 44.7%; in assay [5] it was 12%; in assay [6], 31.2%.
Consider `O=C(Nc1ccc2c(c1)OCO2)c1ccc2c(c1)OCO2`, for which the activity in assay [1] was 56.3%; in assay [2] it was 53.1%. The activity, % sensitization in assay [3] worked out at 46.4%; in assay [4] it was 44.3%; in assay [5], 50.5%; in assay [6], 33.4%.
Consider `c1ccc(-c2cnc(-c3ccccn3)nn2)cc1`, for which the activity in assay [1] turned out to be 61.4%; in assay [2] it was 53.5%. For the same molecule, the activity, % sensitization was found to be 26.5% in assay [3], 46.5% in assay [4], 52.7% in assay [5] and 36.1% in assay [6].
With `CN(C)c1ccc(N/C=C/C(=O)c2ccco2)cc1`, the figures for the activity in assay [1] and in assay [2] were 62.6% and 22.4%, respectively. The activity, % sensitization turned out to be 53.8% in assay [3], 49.4% in assay [4], 18.4% in assay [5] and 43.5% in assay [6].
For the molecule `COc1cccc(C(=O)Nc2ccc(C3CC3(Cl)Cl)cc2)c1` (centres undefined), the activity in assay [1] worked out at 47%; in assay [2] it was 46.5%. In addition, the activity, % sensitization in assay [3] is 12.6%; in assay [4], 30.2%; in assay [5], 5.52%; in assay [6], 21.8%.
On to `COc1cccc(NC(=O)c2ccc3c(c2)OCO3)c1`, for which the activity came out at 51.7% in assay [1] and 30.6% in assay [2]. Also, the activity, % sensitization in assay [3] stood at 51%; in assay [4], 42.7%; in assay [5] it was 48%; in assay [6] it was 32.2%.
For the molecule `O=C1c2ccc3c4c(ccc(c24)C(=O)N1c1cccc(O)c1)C(=O)N(c1cccc(O)c1)C3=O`, the activity stood at 63.2% in assay [1] and 53.8% in assay [2]. Also, the activity, % sensitization in assay [3] amounted to 52.1%; in assay [4] it was 35.7%; in assay [5], 29.8%; in assay [6], 21.3%.
`COc1ccc(/C=N/Nc2nc3ccccc3c(=O)n2-c2ccccc2)cc1OC`: the activity in assay [1] was found to be 62.5%; in assay [2], 48.6%. The activity, % sensitization is 47.9% in assay [3], 45.1% in assay [4], 41% in assay [5] and 44.3% in assay [6].
As to `O=C(NNC(=O)c1cc(OCC(F)(F)F)ccc1OCC(F)(F)F)c1ccc(Cl)c(Cl)c1`, the activity in assay [1] came to 63.5%; in assay [2] it was 50.9%. Besides, the activity, % sensitization is -9.65% in assay [3], 2.58% in assay [4], -2.88% in assay [5] and 0.592% in assay [6].
For `CSc1nc(N)n2nc(-c3ccc(Cl)cc3)cc2n1`, the activity amounted to 63.9% in assay [1] and 45.2% in assay [2]. Also, the activity, % sensitization was -2.8% in assay [3], -10.2% in assay [4], 0.419% in assay [5] and -17.1% in assay [6].
As to `COc1cccc(NC(=O)Nc2nccc(C)n2)c1`, the activity in assay [1] was 64.5%; in assay [2], 53%. Also, the activity, % sensitization in assay [3] stood at 46.7%; in assay [4], 47.6%; in assay [5] it was 25.8%; in assay [6], 11.9%.
Turning to `O=c1cc(-c2ccccc2)nc2cc(-c3ccc(F)cc3)[nH]n12`, the activity in assay [1] was found to be 57.6%; in assay [2], 47%. The activity, % sensitization was 5.68% in assay [3], -3.23% in assay [4], -19% in assay [5] and -21.3% in assay [6].
Turning to `Cc1nc2cc(NC(=O)c3ccco3)ccc2n1C`, the values for the activity in assay [1] and in assay [2] were 47.6% and 48%, respectively. Besides, the activity, % sensitization in assay [3] is 30.3%; in assay [4] it was 32.8%; in assay [5] it was -8.74%; in assay [6] it was 21.3%.
